In PubChem BioAssay AID1566 (Sanford-Burnham Center for Chemical Genomics, 2009) one finds inhibition data, which are given here for 61 compounds.

Hit rate of the full screen: of about 290,000 compounds, about 1,800 (0.62%) were called active. The full list was thinned out, with actives kept by preference. Unmarked numbers belong to inactive results. Cut-off read from the data, not from the text of the source: active = inhibition above about 50%; inactive = the rest.

This experiment can be described thus: NOD2 signaling inhibitors, cell-based, luminescence, uHTS, HEK293 (AID 1566). Particulars: HEK293 NOD2/NF-kB luciferase reporter, at 4 µM, hits give high values. A general note: A reporter such as luciferase makes a cellular process visible.
As usually defined, the inhibition is the drop in the measured response relative to a control, in per cent. Regarding `CCCn1c(SCC(=O)NC2CCCCC2)nnc1-c1ccccn1`, the inhibition was 22.2%.

Regarding `CCN(CC(=O)Nc1c(F)cccc1F)C(=O)CCc1c[nH]c2ccccc12`, the inhibition was -24.9%.

As to `Fc1ccccc1CNc1ncnc2sccc12`, the inhibition was 56.7% (active).

`CCC1(CC)NC(=O)N(CC(=O)NC(=O)NCc2ccccc2)C1=O`: the inhibition is -0.6%.

Turning to `c1ccc(CNc2ncnc3sccc23)cc1`, the inhibition was 44.5%.

For the compound `Cc1nn(-c2ccc(C(=O)O)cc2)c(C)c1Cl`, the inhibition is 11.5%.

Take `CCOC(=O)N1CCN(C(=O)CSc2nc3c(cnn3-c3ccccc3)c(=O)[nH]2)CC1`: the inhibition is 2.1%.

Take `O=C1c2cc(F)ccc2-n2c1nc1ccccc1c2=O`: the inhibition was 63.4% (active).

For `Cc1csc(NC(=O)CSc2nnc(NC(=O)COc3ccc(Cl)cc3)s2)n1`, the inhibition was -17.3%.

For the compound `CCCc1n(CC(O)COCC2CC=CCC2)c2ccccc2[n+]1C` (stereo unspecified), the inhibition is 5.7%.

`Cc1cccc(-c2cc3c(N=O)c4ccccc4c-3n[nH]2)c1`: the inhibition is -162%.

For the compound `CC(=O)Nc1nc(C)c(C(C)=O)s1`, the inhibition is -12.2%.

On to `O=C(Nc1nc2ccc(F)cc2s1)c1cccs1`, for which the inhibition was -118%.

Regarding `O=C(/C=C\Nc1ccccn1)c1ccccc1`, the inhibition was -121%.

With `O=C(Nc1cc2ccccc2oc1=O)c1ccccc1`, the inhibition is 18.1%.

`Nc1ccc(-c2nc3c(Cl)c(N)ccc3[nH]2)cc1`: the inhibition was -6.6%.

On to `CC(=O)c1cccc(NC(=O)C2C3CCC(C3)C2C(=O)O)c1` (stereo unspecified), for which the inhibition is 4.1%.

As for `COc1ccc(OC)c(NC(=O)CCCC(=O)NC2CCCCC2)c1`, the inhibition was 10.6%.

`Cc1ccc(/C=N/c2sc3c(c2C(N)=O)CCCC3)o1`: the inhibition was -59.1%.

`CCOC(=O)c1ccc(NC(=S)N2CCCC(C(=O)OCC)C2)cc1` (stereo unspecified): the inhibition is -6%.

For the compound `CC(C)(C)c1ccc(-n2ncc3c2CCCC3NC(=O)CCN2CCCCC2=O)cc1` (stereo unspecified), the inhibition was 17.1%.

With `Cc1ccc(NC(=O)Nc2ccc(Cl)cc2)c(Br)c1`, the inhibition was -38.7%.

As for `COc1cccc(C2CNC3(CCCC(C)C3)c3[nH]c4ccccc4c32)c1OC` (stereo unspecified), the inhibition is -9%.

Consider `CCCc1cc(C(=O)Nc2ccc(C(=O)c3ccccc3)cc2)n(C)n1`, for which the inhibition is 54.7% (active).

For `CCc1noc(C)c1C(=O)OCC(=O)NC(=O)c1ccccc1`, the inhibition is 2.8%.

Consider `O=C1NCC(CN(c2ccccc2)c2ccccc2)O1` (stereo unspecified), for which the inhibition is 14.1%.

As to `Cc1ccc(NC(=O)c2cc3ccccc3o2)cc1S(=O)(=O)N(C)C`, the inhibition is -98.2%.

On to `CCc1cccc(C)c1NC(=O)c1ccoc1C`, for which the inhibition is 4.5%.

As to `COc1cc(C(O)P(=O)(OC2CCCCC2)c2ccc(N(C)C)cc2)cc(OC)c1OC` (stereo unspecified), the inhibition was 0.5%.

`CCc1ccc(-c2nc(CSCC(=O)NCc3ccco3)c(C)o2)cc1`: the inhibition is 50% (active).

Take `N#Cc1c2n(c3c(=O)n(Cc4ccccc4Cl)cnc13)CCCCC2`: the inhibition was 16.9%.

Consider `Cc1ccc(-c2noc(C3CCCN(C(=O)c4ccc(Cl)cc4)C3)n2)o1` (stereo unspecified), for which the inhibition is -1.8%.

Consider `Cc1ccc(SCCN2CCN(CC(C)C)CCC2=O)cc1`, for which the inhibition is -18.4%.

For `CC(C)C(=O)OCc1cn(-c2ccc(Cl)c(Cl)c2)nn1`, the inhibition is 10.3%.

For the compound `O=C(CNc1ccccc1)N/N=C/c1c(O)ccc2ccccc12`, the inhibition is 19.3%.

For the compound `CCN(CC)S(=O)(=O)c1cccc(C(=O)N[C@@H](C)c2nc3ccccc3[nH]2)c1`, the inhibition was 11.7%.

Regarding `O=C(COc1ccccc1)NN1C(=O)CSC1=S`, the inhibition was 3.5%.

Take `COc1ccc(-c2noc(CCCC(=O)O)n2)cc1`: the inhibition is 57.7% (active).

For `Cc1cc(C2=NNC(=NCCc3ccccc3)SC2)c(C)n1CC1CCCO1` (stereo unspecified), the inhibition is -32.5%.

For `COc1ccc(NC(=O)c2ccc3c(c2)NC(=O)CS3)cc1S(=O)(=O)Nc1ccc(Br)cc1`, the inhibition is 3.4%.

Consider `CCN(CC)S(=O)(=O)c1ccc(/C(O)=C2/C(=O)C(=O)N(CCOC)C2c2ccccc2)cc1` (stereo unspecified), for which the inhibition was 8.8%.

On to `CCCCN1C=CC(=C2C(=O)c3ccccc3C2=O)C=C1`, for which the inhibition is 79.8% (active).

Turning to `Cc1cccnc1Nc1ncnc(N)c1[N+](=O)[O-]`, the inhibition was 3.6%.

With `Cc1cccc(-n2ncc3c(NC4CCCCC4)ncnc32)c1`, the inhibition was 7.4%.

Consider `CN1/C(=C/C=C(/C#N)C(N)=O)C(C)(C)c2ccccc21`, for which the inhibition was -25.4%.

`CCOC(=O)Cc1nnc2c(Nc3ccc(C)cc3)nc3nonc3n12`: the inhibition was -2.9%.

Turning to `CCN(CC)C(=O)c1ccc2c(=O)n(CCOC)c(=S)[nH]c2c1`, the inhibition is 17.5%.

With `COc1ccc(CCNC(=O)Nc2cccc([N+](=O)[O-])c2)cc1`, the inhibition is 79.5% (active).

Take `CCCCn1c(SCC(=O)N2CCC(C)CC2)nc2ccsc2c1=O`: the inhibition is -2.9%.

As to `O=S(=O)(Nc1cccc(-c2cn3cccnc3n2)c1)c1ccc(F)cc1`, the inhibition was 0.9%.

On to `Cc1cc(OCC(=O)Nc2ccncc2)ccc1Br`, for which the inhibition was 38.2%.

Take `O=C1NN=C(c2ccccc2)CC1c1c[nH]c2ccccc12` (stereo unspecified): the inhibition was -14%.

Consider `C=CCn1c(CSCc2ccccc2)nnc1SCC(=O)N1CCN(c2ccccc2)CC1`, for which the inhibition is 0.4%.

As to `CC1CCN(S(=O)(=O)c2ccc(NC(=O)CNC3CCCCC3)cc2)CC1`, the inhibition is -15.2%.

As for `CCCc1cc(=O)n2nc(N3CCC(C(=O)N4CCN(c5ccc(OC)cc5)CC4)CC3)sc2n1`, the inhibition was 62.2% (active).

On to `CCN(CC)CCCNc1ncnc2ccccc12`, for which the inhibition was 9.5%.

Regarding `OCCN(CCO)CC(O)COc1ccc(C23CC4CC(CC(C4)C2)C3)cc1` (stereo unspecified), the inhibition is 51.5% (active).

On to `COc1cc(NC(C)=O)ccc1-c1cc2ccccc2oc1=O`, for which the inhibition is -3.4%.

Regarding `CCC(=O)NC(c1ccc(C)cc1)c1ccc2cccnc2c1O` (stereo unspecified), the inhibition was 70% (active).

As for `O=C(CSc1nc2ccccc2s1)CSc1nc2ccccc2s1`, the inhibition is 4.4%.

Take `COc1cccc(N2CC(C(=O)Nc3nnc(SCCN4CCOCC4)s3)CC2=O)c1` (stereo unspecified): the inhibition is 14.1%.
